{
  "source": "paper PMC12136788",
  "binders": {"B1": {"name": "chr7:141441981:141441982:+_ENSG00000106028_ENST00000265304|hu_mus|hu_hu_hu_mus_False|1_8 (ssRNA)", "RNA": "GGGAGUUCUACAGUCCGACGAUCCUCAUGUCUUACAAACUGACGAAAUACCUGUAACACAGGUCUUCGAAACAUGGCUUCUGUUUUUCUUACAACCUAAUCUUUAGGCUUUUCCUAAAGGAAAGAAUAACCCGAGCAGCCCAGCAACAGAGGAUUGAGCAUCA"}, "B2": {"name": "chr11:46405157:46405158:+_ENSG00000110492_ENST00000395566|hu_hu|hu_hu_hu_mus_False|8_78 (ssRNA)", "RNA": "GGGAGUUCUACAGUCCGACGAUCCCCUCCCCACUUUGGGCACUUGGUGUGGGCGUGAAGGCAGGGCCGUGAUUGACAGAGCUGACAGGAAGACAAAAGGCACUGGUGGGUUAUAUCUUGGGCCUGUGAGAGGGAGGGGCUCCGCAACAGAGGAUUGAGCAUCA"}, "B3": {"name": "52098632_52100650_1216_3pUTR_ENSG00000128872_ENST00000249700|human|control|control (ssRNA)", "RNA": "GGGAGUUCUACAGUCCGACGAUCUACCUUCGGUCUGCUUCAACUCUCUUCUUACGAACCAGGUCAUUAUUCUUUGUGAUGGCAGCUGCCACCCUUGUUCGUGGCCCUUGCUUGGUAAACUGGUAUCCAAACUUGAGGAUCCUUCAACAGAGGAUUGAGCAUCA"}, "B4": {"name": "chr5:121736274:121736275:+_ENSMUSG00000042744_ENSMUST00000119892|mus_mus|FALSE|FALSE (ssRNA)", "RNA": "GGGAGUUCUACAGUCCGACGAUCCUGGUGAAUGCACAUGGCGCCAACAUGGUGCAGUAACUGGUUUAUGACUUCAUUUGUGCUAAUGGCCUCUUCUUUGGGCUCGGUGAUGAUAUGGCUGACACCCAGUCUCUGGCACACGUACAACAGAGGAUUGAGCAUCA"}, "B5": {"name": "chr3:128198961:128198962:-_ENSG00000179348_ENST00000341105|hu_hu|motif|central (ssRNA)", "RNA": "GGGAGUUCUACAGUCCGACGAUCACUGGACCCAAAAAGAGUUUAAAAAUAAAACAAUUAACUCAUCAGCGAGUUAAGCCGGUGCAUUUUUUUAAUAUUUUUUCUUUUGUCUCAGAGUAGGAGGCGAGGGGGUUGAAGGGUUAGCAACAGAGGAUUGAGCAUCA"}, "B6": {"name": "chr12:48362563:48362564:+_ENSG00000134291_ENST00000256686|hu_hu|hu_hu_hu_mus_False|58_78 (ssRNA)", "RNA": "GGGAGUUCUACAGUCCGACGAUCUCCGUCAAGCCCUUCGAUAGACCCUUGCGGGGGUGGUAAAAACCACUUUGUAUUUCUAAAAAAAAGAAACGCCAAAAACUUUCCAAAAAGCGGGGGUGGGGUGAGGCGGGAGGGGGAGGUCAACAGAGGAUUGAGCAUCA"}, "B7": {"name": "119691784_119693947_668_CDS_ENSG00000158290_ENST00000371322|human|control|control (ssRNA)", "RNA": "GGGAGUUCUACAGUCCGACGAUCGAGUUCUUCUAAAUUGUACUUAAUUGAAGUACUAUUCUGAAUAGCUUCCACUGCUUCUUUCAGUUUUUGCCAGGUUUCAUCUGUGUAGUUUUCUGGUAAUUUAGGCUUAUCUUUAAAGUUCAACAGAGGAUUGAGCAUCA"}, "B8": {"name": "chr2:129025431:129025432:+_ENSMUSG00000027397_ENSMUST00000028880|mus_mus|motif|central (ssRNA)", "RNA": "GGGAGUUCUACAGUCCGACGAUCUUGCCACAGUAGAUUCCAUUCUCUAGUGUAGUGGUUCUUUAAAUAAUAAGAGAAUUACGGAGCGGCUUUUGAGAUGUGUAAACGGAAUGAGGUAUCAAAAUGCUAUAAUAAAUAGUAUAUCAACAGAGGAUUGAGCAUCA"}, "B9": {"name": "chr2:151326667:151326668:-_ENSG00000115963_ENST00000263895|hu_hu|FALSE|FALSE (ssRNA)", "RNA": "GGGAGUUCUACAGUCCGACGAUCUUUAUUUGUCUUAUUUACACAUGCCAAGGUGGCAACGUGAAAAAUGUCUCUGACGCUAUUUUCCGACUGUAAAGCUGAGCAUUCGAUAUAAGUAGCUGCUCCAAUCUGUUUGGCCAUAUUCAACAGAGGAUUGAGCAUCA"}, "B10": {"name": "chr14:105235747:105235748:-_ENSG00000142208_ENST00000407796|hu_mus|FALSE|FALSE (ssRNA)", "RNA": "GGGAGUUCUACAGUCCGACGAUCGAAAAGCAAUUUUUAUUGAAUUUGGAGGGACAGUUUCUUAUUAUAAUAGUAAAAAUGCUGAAGCUGAAUGUUGUAAAAAACGACAUGGUGCAGCAAUGGCCAGCGUCUGGCCGGGAGGGGCAACAGAGGAUUGAGCAUCA"}, "B11": {"name": "23376367_23376487_1679_3pUTR_ENSMUSG00000026158_ENSMUST00000027343|mouse|control|control (ssRNA)", "RNA": "GGGAGUUCUACAGUCCGACGAUCAUUUGAAAACACAUCCUAAAUGUAUUCUUUUAUUGGAUCUGGUCUUAAAACUUCUUAUUUAAUGUCCAAUUCAUUGUGAUCCAAAAUAAAAAGGCUUACAGCAAAAGUCACAGGUGGCCACAACAGAGGAUUGAGCAUCA"}, "B12": {"name": "chr14:21319500:21319501:-_ENSMUSG00000021816_ENSMUST00000161445|mus_hu|motif|central (ssRNA)", "RNA": "GGGAGUUCUACAGUCCGACGAUCGAGUUGUAUUCCAGGGCAUGAGGGAAGCAGGCCACCAAAGUAAAGGGAAAUACCAAACGGCAGUGGCAAUCAAUACAGGUCAAUAAUUGUGAAAAAUUAGCACAUGGUUCCAUUUAGUUUCAACAGAGGAUUGAGCAUCA"}, "B13": {"name": "chr14:105235747:105235748:-_ENSG00000142208_ENST00000407796|hu_hu|motif|central (ssRNA)", "RNA": "GGGAGUUCUACAGUCCGACGAUCACUUUUAUUGAAGAAUUUGGAGGGAAGGUUCCAUAUUAUAUUAUAAUAGUAAAAAUACGGAAGUUGAAUGUUGUAAAAAAACGCCGUGGUGCAGCGGCAGCGGCAGCGUCUGGCCAGGAGCAACAGAGGAUUGAGCAUCA"}, "B14": {"name": "chr17:55760890:55760891:+_ENSG00000153944_ENST00000284073|hu_mus|FALSE|FALSE (ssRNA)", "RNA": "GGGAGUUCUACAGUCCGACGAUCCAAUUUCAUAUGCAAUAUAAUACAGAAAGCAUGGCUGACCUUCAAUUUUAAAAAAAAAUGUAGUAAACUAUAUUGCUUUAUUCUUGAAGAUGCUGCUGCGGUGGGUGGAUGGCAGAGCGACAACAGAGGAUUGAGCAUCA"}, "B15": {"name": "chr14:105235747:105235748:-_ENSG00000142208_ENST00000407796|hu_hu|FALSE|FALSE (ssRNA)", "RNA": "B13 RNA with G82U, G83A"}, "B16": {"name": "chr10:71978566:71978567:-_ENSG00000180817_ENST00000373232|hu_hu|motif|central (ssRNA)", "RNA": "GGGAGUUCUACAGUCCGACGAUCUAAAGGGUCCUUUGUAGCAAUCUCCAUUUUUGCAUUAGACCAGCGUGGUACUUCAACGGCCAUGUGAAACACAUCCUUAUCUGCAUAAAUUGGAAUAUCAUGAAAUGGAGAUAUAUAUUGCAACAGAGGAUUGAGCAUCA"}},
  "note": "Numbering of substitutions follows the chain as printed. Whole data set: some 24,000 sequences, median “enrichment r” near 0.99, cut for the highest 2% near 3.7. The sample holds the highest values, similar sequences and a random draw of the others, so the mix is not that of the screen.",
  "data": [
    {"target": "T1, UNK ZnF1-3 (human, UniProt Q9C0B0 31-174)", "T1 sequence": "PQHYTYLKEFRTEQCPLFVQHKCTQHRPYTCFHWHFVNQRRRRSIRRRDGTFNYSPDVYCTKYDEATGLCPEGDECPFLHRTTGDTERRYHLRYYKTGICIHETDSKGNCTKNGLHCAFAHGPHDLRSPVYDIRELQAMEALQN", "assay": "nsRBNS (natural sequence RNA bind-n-seq); RBNS binding buffer (assumed for nsRBNS): 25 mM Tris pH 7.5, 150 mM KCl, 3 mM MgCl2, 0.01% Triton X-100, 500 ug/ml BSA, 20 U/ml SUPERase-In, 4 C; UNK is unkempt and MSI1 is Musashi-1; names of the RNAs are library labels; protein concentration not given here; high values mean tight binding", "units": {"binding signal": "enrichment R"}, "values": [
      {"binder": "B1", "binding signal": 0.751},
      {"binder": "B2", "binding signal": 2.15},
      {"binder": "B3", "binding signal": 0.553},
      {"binder": "B4", "binding signal": 0.813},
      {"binder": "B5", "binding signal": 1.54},
      {"binder": "B6", "binding signal": 3.57},
      {"binder": "B7", "binding signal": 0.363},
      {"binder": "B8", "binding signal": 1.26},
      {"binder": "B9", "binding signal": 0.818},
      {"binder": "B10", "binding signal": 4.04},
      {"binder": "B11", "binding signal": 0.637},
      {"binder": "B12", "binding signal": 2.39},
      {"binder": "B13", "binding signal": 5.41},
      {"binder": "B14", "binding signal": 1.14},
      {"binder": "B15", "binding signal": 7.85},
      {"binder": "B16", "binding signal": 0.593}
    ]}
  ]
}
